Source: PubChem BioAssay (NCI)
Several values for one entry are separate records, joined by “and”; a condition that tells them apart may be missing. Equal entries are not always repeated. The panel holds about 83,000 compounds, 20% with a hit somewhere; the sample as a whole holds those more often.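 Activity criterion: percent growth below 10, measured after cells in 96-well plates were exposed to a single compound concentration for 48 hours.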 Activity calls are given as the source filed them.

System: MDA-MB-468 breast
Test: NCI-60 one-dose screen, 48 h (100 = growth as untreated, 0 = no growth, -100 = all killed)
Details: 10 µM unless noted

Row | SMILES | growth
1 | S=c1[nH]c2cc(Cl)ccc2o1 | 99% (inactive)
2 | CC(NCCC(c1ccccc1)c1ccccc1)c1ccccc1 (stereo unspecified) | 49% (inactive)
3 | Clc1ccc(-c2cnc3nonc3n2)s1 | 49.6% (inactive)
4 | COc1ccc(/C(=C/c2cc(OC)c(OC)c(OC)c2)[N+](=O)[O-])cc1 | -75.2% (active)
5 | COc1ccc(-c2c(C)noc2-c2ccc(O)cc2O)cc1 | 77.8% (inactive)
6 | CC(C)NC(=O)OCc1c(COC(=O)NC(C)C)c(-c2ccc(Cl)cc2)n2c1CCC2 | -8.97% (active)
7 | COc1ccc2c(c1)/C(=C\c1c[nH]c3ccc(F)cc13)C(=O)N2 | 2.93% (active)
8 | O[C@@H](c1cc(C(F)(F)F)nc2c(C(F)(F)F)cccc12)[C@H]1CCCCN1 | 42.6% (inactive)
9 | Oc1ccc2cc(Br)ccc2c1-c1c(O)ccc2cc(Br)ccc12 | 90.9% (inactive)
10 | CCCCNc1nc(NC(C)(C)C)nc(NC(C)(C)C)n1 | 78.5% (inactive)
11 | COc1ccc(C2=C/C(=C\c3ccc(Cl)cc3)C(=O)NN2C(=S)NN)cc1 | 82.7% (inactive)
12 | O=C(Nc1cccc(-n2cc(-c3ccncc3)c(-c3ccc(O)c(Cl)c3)n2)c1)Nc1ccc(Cl)c(Cl)c1 | 27.3% (inactive)
13 | C=C(C)Cn1c(SCC(=O)c2cccs2)nc2sc3c(c2c1=O)CCCC3 | 68.6% (inactive)
14 | COC(=O)CCCCCN=Cc1c(O)c(O)c(C(C)C)c2cc(C)c(-c3c(C)cc4c(C(C)C)c(O)c(O)c(C=NCCCCCC(=O)OC)c4c3O)c(O)c12 | 26.3% (inactive)
15 | CC(=O)N1N=C(c2ccc(C(F)(F)F)c(F)c2)CC1c1[nH]c(C)c(C(=O)NCC(F)(F)F)c1C (stereo unspecified) | 78.5% (inactive)
16 | CC[C@]1(O)CC2CN(CCc3c([nH]c4ccccc34)[C@@](C(=O)OC)(c3cc4c(cc3OC)N(C)[C@H]3[C@@](O)(C(=O)OC)[C@H](OC(C)=O)[C@]5(CC)C=CCN6CC[C@]43[C@@H]65)C2)C1 (stereo partly specified) | 16.1% (inactive)
17 | O=C(c1ccc(Nc2nccc(NCCCNc3ccnc4cc(Cl)ccc34)n2)cc1)N1CCCCC1 | 29.5% (inactive)
18 | O=S(=O)(NCCNc1nccc(-c2c(-c3ccc(F)c(O)c3)nc3sccn23)n1)c1ccc(Cl)cc1 | 19.5% (inactive)
19 | CCNc1nc2ccc(Nc3ccnc4cc(Cl)ccc34)cc2[nH]1 | 21.8% (inactive)
20 | CCOc1ccc(NC(=O)c2ccoc2COc2ccccc2)cc1 | 113% (inactive)
21 | O=C(Nc1ccc(N=Cc2c(O)[nH]c3ccccc23)cc1)Nc1nccs1 | -2.28% (active)
22 | COC(=O)/C=C/C(=O)NC(N)=O | 90.8% (inactive)

Row | SMILES | growth
23 | Cc1ccccc1SSc1ccccc1C | 68.4% (inactive)
24 | C#CC(C)(O)c1ccc(Cl)cc1 (stereo unspecified) | 94.5% (inactive)
25 | CCCC(=O)OCC1OC(n2cnc3c(=S)nc[nH]c32)C(OC(=O)CCC)C1OC(=O)CCC (stereo unspecified) | 70.8% (inactive)
26 | Cn1c(-c2ccccc2)cc(=O)n1-c1ccccc1 | 105% (inactive)
27 | O=C(Nc1cnc(C(F)(F)F)cn1)c1cc(Cl)ccc1O | -0.82% (active)
28 | CCNCCNc1cc(-c2ccc(C(F)(F)F)cc2)c(C#N)c2nc3ccccc3n12 | -73.6% (active)
29 | Fc1ccccc1Nc1ccc2nnc(-c3ccncc3)n2n1 | 105% (inactive)
30 | NCCCNc1nc2ccccc2c2c(=O)c3cc(F)ccc3sc12 | 1.26% (active)
31 | COc1ccc(-c2nc(C#N)c(NCC(c3ccc(Cl)cc3)N3CCCCC3)o2)cc1 (stereo unspecified) | 93.3% (inactive)
32 | C=C(C)[C@@H]1CC[C@]2(C(N)=O)CC[C@]3(C)[C@H](CC[C@@H]4[C@@]5(C)CC[C@H](O)C(C)(C)[C@@H]5CC[C@]43C)[C@@H]12 | -56% [100 µM] (active)
33 | COc1ccccc1/C=C1\Oc2cc(OCCN3CCC(Cc4ccccc4)CC3)ccc2C1=O | 76.4% (inactive)
34 | c1ccc(C(NC2CC3CCC2C3)c2ccccc2)cc1 (stereo unspecified) | 96.8% (inactive)
35 | O=C1/C(=C\c2ccccc2)CN(C(=O)c2ccccc2)C/C1=C\c1ccccc1 | -48.6% (active)
36 | COc1cc(-c2nn(-c3cccc(NC(=O)CCN4CCN(c5ccccc5)CC4)c3)cc2-c2ccncc2)ccc1Cl | 28.8% (inactive)
37 | Cc1ccc(NC(=O)c2cc3ccccc3cc2O)c(C)c1 | 87.6% (inactive)
38 | COc1c(NC[C@H]2OC(O)[C@H](O)[C@@H](O)[C@@H]2O)c(=O)c1=O (stereo partly specified) | 94.1% (inactive)
39 | CCN(CC)CCCN1C(=O)c2c(c(C)c3c(oc4cc(O)ccc43)c2C)C1=O | 102% (inactive)
40 | O=C(Nc1ccccc1)Nc1ccc(Nc2ncnc3sc4c(c23)CCCC4)cc1 | 96.9% (inactive)
41 | Cc1[nH]c2ccccc2c(=O)c1CC=C(Cl)Cl | -43.2% (active)
42 | CS(=O)(=O)c1ccc(-c2nc3ccccc3n2CC(=O)N/N=C/c2ccccc2)cc1 | 112% (inactive)
43 | CCCCCCCC/C=C\CCCCCCCCOc1ccc(CC(=O)NCC[N+]2(C)CCCC2)cc1 | 33.5% (inactive)
44 | COc1ccc(C(=O)/C=C/c2ccc(/C=C/c3cc(OC)c(OC)c(OC)c3)cc2)cc1 | 51.9% (inactive)

Row | SMILES | growth
45 | CCN(CC)Cc1c(-c2cccc(OC(F)(F)F)c2)[nH]c2ccc(N3CCCC3)cc2c1=O | 93.1% (inactive)
46 | CCOC(=O)N/N=C\C(C)=N\NC(=O)OCC | 114% (inactive)
47 | O=c1cc(N2CCOCC2)oc2c(-c3ccc4c(c3)OCCO4)csc12 | -4.24% (active)
48 | COc1ccc(COC(C)=O)cc1 | 108% (inactive)
49 | c1ccc2c(c1)oc1c3c(ccc12)NCCC3 | -51.5% (active)
50 | CCn1c2ccccc2c2cc(-n3nncc3-c3ccccc3)ccc21 | 46.4% (inactive)
51 | COc1cc(-c2nc3ccccc3o2)cc(CN2CCN(c3ccccc3)CC2)c1O | 76.3% (inactive)
52 | OCCn1cccn1 | 103% (inactive)
53 | CCCCCCCCCCCCCCCc1cc(O)ccc1N | 70.1% (inactive) and 6.15% (active)
54 | O=C1/C(=C\c2ccc(Br)cc2)CN(C(=O)c2ccccc2F)C/C1=C\c1ccc(Br)cc1 | -54.1% (active)
55 | CCOC(=O)NNc1nncc2ccccc12 | 105% (inactive)
56 | COc1ccc(-c2nc(SCC(C)C)nc(Nc3ccccc3)c2C#N)cc1 | 80.7% (inactive)
57 | CC(C)Nc1ccc(Nc2ccc(NC(C)C)cc2)cc1 | -7.07% (active)
58 | Cc1ccc2c(C(C[N+](=O)[O-])c3ccccc3F)c(-c3ccccc3)[nH]c2c1 (stereo unspecified) | 10.5% (inactive)
59 | O=c1oc2ccc(F)cc2c(=O)n1-c1ccc(I)cc1F | -1.22% (active)
60 | Nc1nc(=S)c2ncn(C3OC(COP(=O)(O)O)C(O)C3O)c2[nH]1 (stereo unspecified) | 4.34% (active)
61 | CCCCCCCCCCC1CO1 (stereo unspecified) | 94.1% (inactive)
62 | Nc1nc(Nc2ccccc2SSc2ccccc2Nc2nc(N)nc(-c3ccccc3)n2)nc(-c2ccccc2)n1 | 102% (inactive)
63 | CCC1=C[C@@H]2CN(C1)Cc1c([nH]c3ccccc13)[C@@](C(=O)OC)(c1cc3c(cc1OC)N(C=O)[C@H]1[C@@](O)(C(=O)OC)[C@H](OC(C)=O)[C@]4(CC)[C@@H]5C[C@@H]5CN5CC[C@]31[C@@H]54)C2 | 25.2% (inactive)
64 | CC1=C2CC/C(C)=C/CC[C@]3(C)O[C@H]3CC/C(C)=C/[C@H]2OC1 | 98.6% (inactive)
65 | COc1cnc2c(c1)C(=O)c1c-2n(CCCN2CCNCC2)c(=O)c2cc(Cl)ccc12 | 65.8% (inactive)
66 | COc1cc(C2CC(c3ccc(Nc4ccnc5cc(Cl)ccc45)cc3)=NN2C=O)cc(OC)c1OC (stereo unspecified) | -7.9% (active)

Row | SMILES | growth
67 | O=C(CCCN1CCC(O)(c2ccc(Br)cc2)CC1)c1ccc(F)cc1 | 49.2% (inactive)
68 | N#CSc1c[nH]c2ccc(/C=C/C(=O)/C=C(O)/C=C/c3ccc4[nH]cc(SC#N)c4c3)cc12 | -8.53% (active)
69 | Cn1cc(-c2nonc2-c2c[nH]c3ccccc23)c2ccccc21 | -4.56% (active)
70 | Cc1cc(O)c(C(C)C)cc1N=O | 62.6% (inactive) and 104% (inactive)
71 | Cc1nc2sc(C(=O)Nc3ccccn3)c(N)c2cc1C(C)O (stereo unspecified) | 38.4% (inactive)
72 | Cc1ccc2oc(=O)cc(C3C(C#N)=C(N)Oc4c3ccc3ccccc43)c2c1 (stereo unspecified) | 63.8% (inactive)
73 | Cc1ccc(C(=O)CSc2nc(-c3ccc(Br)cc3)c(C#N)c(=O)[nH]2)cc1 | 92.2% (inactive)
74 | Cc1n(Cc2ccc3ccccc3n2)cc[n+]1Cc1ccc2ccccc2n1 | 8.07% (active)
75 | O=c1c2cc(F)cc(Cl)c2sc2c(Cl)nc3ccccc3c12 | 99% (inactive)
76 | CN(Cc1cc(Br)cc(Br)c1O)Cc1cc(Br)cc(Br)c1O | -1.21% (active)
77 | Fc1ccc2c(-c3cncn3CCc3ccccc3)c[nH]c2c1 | 74.6% (inactive)
78 | Cc1ccc2c(n1)C(=O)C(Cl)=C(Nc1ccccc1C(=O)OC(C)(C)C)C2=O | -76.5% (active)
79 | N#Cc1ccccc1OCC(=O)Nc1nc2c(s1)COc1ccccc1-2 | 98.7% (inactive)
80 | N#CC1=C(N)Oc2ccc3ccccc3c2C1c1ccccc1 (stereo unspecified) | 12.7% (inactive)
81 | CCN(CC)CCN1C(=O)c2cccc3c(-c4ccc5c(c4)ncn5C4CCCCC4)ccc(c23)C1=O | -6.34% (active)
82 | COc1cc(OC)cc(-c2ccc(-c3ccc(C(=N)N)cn3)s2)c1 | 64.4% (inactive)
83 | CCc1ccc(/C(C#N)=C/C=C/c2ccccc2)cc1 | -13.9% (active)
84 | C=CC(=O)N1CCC(Oc2cc3c(Nc4ccc(Cl)c(Cl)c4F)ncnc3cc2OC)CC1 | -62.5% (active)
85 | C#Cc1cccc(NC(=O)c2ccc(NC(=O)CCl)cc2)c1 | -34.6% [8.25 µM] (active)
86 | CN(C)[C@@H]1C(=O)C(C(=O)NCc2nc3[nH]cnc(=S)c3[nH]2)=C(O)[C@@]2(O)C(=O)C3=C(O)c4c(O)cccc4[C@@](C)(O)[C@H]3C[C@@H]12 | 81.2% (inactive)
